# Measurements published in the supplement of paper PMC6555819.
# System: VDR:RXRa (NR concentration 270 nM, RXRa partner concentration 90 nM)
# Test: PBM binding z-score (relative to random genomic background probes); higher = stronger binding; sequences stand for … in GC…GCGATTGACAGCGTAGAATGAAGG
# Experimental: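 Protein-binding microarray (Agilent 4x180K custom design, double-stranded 60-nt probes: 5' GC cap, 34-nt variable region, 24-nt constant primer region; full probe sequence given). Purified or IVT nuclear receptor:RXRα heterodimers (3:1 NR:RXRα, mostly 270:90 nM) or homodimers were incubated for 1 h in PBS with 2% milk and no ligand, then detected with Alexa488 antibodies. Fluorescence from o1-orientation probes (~5 replicates averaged) was converted to z-scores against 500 random hg19 background probes. Variable regions are seed direct-repeat (DR0–DR5) sites, all their single-nucleotide variants and half-site ablations.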
row,Sequence,PBM binding z-score
1,CAAACTAGGTCAAGAGGTCAATGTCCGCTTCCCG,5.64
2,TAGCCTTGGTCATGCGGGCCAGTATAGTGTCGGC,-0.724
3,CTTGAAAGGTCGTGCTCAGGTGAGTATACCAAAC,3.55
4,CCGAGTAGGTTATGGGGCATTGAGGCAACGGTGA,0.258
5,CGAACTAGGGCATCCAGGACAGTGAATACATTGA,0.492
6,TCTATTAGTTGATTACGGCAACCGAAACAGCGGA,0.738
7,GATACAGGGTCAGCTAGAGGCCACAGTATGGAAA,3.76
8,CCTACTGGGCCACCAAAGGTCATTGATTCAGTGA,4.13
9,CGTCCAAGGTCAAAAGTCAGTGAAGAGATGACGG,3.74
10,CTCGAAAGGTCGTGCTCAGTTGAGTATACCAAAC,3.59
11,CTCGAATGGTCGGTTGAGGTGAGTATACGGATAA,-0.211
12,ATATTTAGGTTAGCTGGGGTCATTCAGACTAGGC,6.03
13,CGTCCAAGGTCAAAGTTCAGTGAAGAGATGACGG,5.84
14,GATACAGGATCAGCTAGAGGCCAGAGTATGGAAA,-0.569
15,CCTACTGGGCCAAAGGTCGTTGATTCCAATGCTC,2.05
16,CGTCAAAGCTCAAGGTAACGTAACAGAAAGCAGC,-0.278
17,ACTAGCAGGCGAAGGGTCACTCAAGATTAGTCCG,2.23
18,CCTACTGGGCCAAAGGTCATTGTTTCCAATGCTC,4.11
19,ATCTCTAGGGAAGACTCAGTTCAGTGAAGAACGC,0.408
20,CAGCCAAGGTCAGGGCCAGTATAGGAGGAACGTT,2.4

row,Sequence,PBM binding z-score
1,CCTAGTCGGTCAAGGTCACACACGCTATAGGTAC,4.29
2,ATACCCAGGTGATCGTGAGGTCGTTGATACTAAC,2.51
3,TTACCAAGGTGAACGTCGTTGATCCCTCTGTAGA,0.322
4,ACAGACATGTGAGTGAAGGTAACTCAGCTGGACG,-0.252
5,TCGGGTAGGTTACCAATGGGGCATTCAGCTTTCT,0.639
6,TCGAGTAGGTTAGTCGGGGCCTTCAGCCAACATA,-0.158
7,ATCGAAAGGTTGACGAGGTGAGTATACACCGTTT,2.71
8,GCGACTGGGGCAATGCAGGTTACCATAAGGTTGG,-0.0726
9,AGGATGAGGTTAAGATCAGGGAAACAGAATACAT,1.39
10,CCTTTCGGGTCACGAGGTTATAGCACGACGAGCG,5.31
11,CCTTACGGGTCACGAGGTTATAGTACGACGAGCG,5.35
12,TCTTGTAGATCAATAGAGGTTAAAAAAGTGCGCT,1.94
13,GCATATACGTAATACAAGGTGAAAGTCCGATTGT,0.232
14,CTCGAAAGGTCGGTTGAGGTGCGTATACGGATAA,2.09
15,CGTCATAGTTCAAGGTAACGTAACAGAAAGCAGC,1.3
16,TCTTGTAGATCAACAGAGGTTAAGAAAGTGCGCT,2.03
17,CAAACTAGGTCAAATGTCAAAGTCGAGCCAACCA,3.1
18,CGTCAAAGTTCAAGGTAACGTAGCAGAAAGCAGC,3.6
19,GCTTACGGGTCAAACGTTATAGCATGAATAGAAT,3.74
20,CCTACTGGGCCATTCAGAGGTCATAGATCATATG,3.64
